We go through 49 compounds from PubChem BioAssay AID1456 (Vanderbilt High Throughput Screening Facility, 2008).

Among all 190,000 compounds or so, about 4,100 (2.2%) were called active. This is one part of a sample in which actives are shown more often than they occur. A number with no mark means an inactive call.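 Rule for the calls: active = thallium flux slope and its plate-corrected score both differing from the plate sample mean at a set confidence after two filtering rounds, in either direction; inactive = the rest.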

Sequence of Solute carrier family 12 member 5 (Homo sapiens) (Q9H2X9 whole entry, looked up): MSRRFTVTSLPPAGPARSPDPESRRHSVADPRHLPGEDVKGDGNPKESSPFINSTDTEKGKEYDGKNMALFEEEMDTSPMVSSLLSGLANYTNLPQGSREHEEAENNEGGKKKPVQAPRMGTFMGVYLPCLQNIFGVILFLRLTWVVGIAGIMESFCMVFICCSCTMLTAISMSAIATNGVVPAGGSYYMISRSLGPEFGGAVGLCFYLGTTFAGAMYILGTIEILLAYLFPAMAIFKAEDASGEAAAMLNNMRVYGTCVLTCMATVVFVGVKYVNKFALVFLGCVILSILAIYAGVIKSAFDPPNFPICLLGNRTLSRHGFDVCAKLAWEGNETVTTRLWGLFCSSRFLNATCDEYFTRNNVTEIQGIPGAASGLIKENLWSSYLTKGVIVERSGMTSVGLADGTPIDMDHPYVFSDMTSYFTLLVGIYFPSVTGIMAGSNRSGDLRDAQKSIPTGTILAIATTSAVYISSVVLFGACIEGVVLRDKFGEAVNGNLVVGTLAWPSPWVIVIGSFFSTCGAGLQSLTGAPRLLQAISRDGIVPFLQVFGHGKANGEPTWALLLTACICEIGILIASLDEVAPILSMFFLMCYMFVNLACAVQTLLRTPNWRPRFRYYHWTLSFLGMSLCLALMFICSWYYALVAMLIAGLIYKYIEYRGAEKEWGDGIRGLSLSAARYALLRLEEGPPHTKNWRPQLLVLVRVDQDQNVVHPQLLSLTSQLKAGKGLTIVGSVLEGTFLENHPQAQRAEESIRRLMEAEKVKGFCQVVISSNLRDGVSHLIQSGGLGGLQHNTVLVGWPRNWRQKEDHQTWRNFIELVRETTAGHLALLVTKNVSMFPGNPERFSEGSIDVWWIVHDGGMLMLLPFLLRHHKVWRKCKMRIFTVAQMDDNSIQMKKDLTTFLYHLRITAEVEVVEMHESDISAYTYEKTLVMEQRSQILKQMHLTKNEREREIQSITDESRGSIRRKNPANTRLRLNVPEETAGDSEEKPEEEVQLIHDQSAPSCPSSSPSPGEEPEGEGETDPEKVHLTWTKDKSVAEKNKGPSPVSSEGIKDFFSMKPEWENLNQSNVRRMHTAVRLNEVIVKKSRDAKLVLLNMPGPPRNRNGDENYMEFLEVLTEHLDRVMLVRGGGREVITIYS

This experiment addresses Solute carrier family 12 member 5 (Homo sapiens) (UniProt Q9H2X9). Briefly: KCC2 cotransporter modulators, thallium flux, primary screen, cell-based, HEK293 KCC2, FluoZin-2 fluorescence, MLSMR (AID 1456).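 Note: slope of fluorescence scaled to starting intensity during 10 to 20 s after thallium.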 Particulars: KCC2 cells, thallium flux FluoZin-2 fluorescence; at 10 µM.
In the case of `N#Cc1c(-c2cccs2)nc(SCC(=O)c2ccc(Br)cc2)[nH]c1=O`, the B-score of Tl+ flux slope (higher = more flux/activation; lower = inhibition) was -4.31.

For the compound `O=C(Nc1ccc2nccnc2c1)c1ccco1`, the B-score of Tl+ flux slope (higher = more flux/activation; lower = inhibition) was 0.0364.

With `Cc1cccc(NC(=S)NC(=O)c2ccc(Br)o2)c1`, the B-score of Tl+ flux slope (higher = more flux/activation; lower = inhibition) is 143 (active).

For the compound `CC(C)(C)c1cc(C(=O)NN)n(Cc2ccc(Cl)cc2Cl)n1`, the B-score of Tl+ flux slope (higher = more flux/activation; lower = inhibition) was -0.315.

In the case of `O=C(NC1CC1)c1ccc2c(c1)NC(=O)c1ccccc1S2`, the B-score of Tl+ flux slope (higher = more flux/activation; lower = inhibition) was -0.0671.

In the case of `S=c1[nH]nc(NCCc2ccccc2)s1`, the B-score of Tl+ flux slope (higher = more flux/activation; lower = inhibition) is -1.55.

Consider `CCn1cc(C(=O)NCCCN2CCCCCC2)c(=O)c2cc(S(=O)(=O)N3CCc4ccccc4C3)ccc21`, for which the B-score of Tl+ flux slope (higher = more flux/activation; lower = inhibition) was 0.575.

In the case of `Cc1nn(-c2ccccc2)c(=O)c2noc(C)c12`, the B-score of Tl+ flux slope (higher = more flux/activation; lower = inhibition) is -0.0422.

As for `CCOC(=O)C1=NN(c2ccc(Cl)cc2)/C(=C/C2=NCCc3cc(OC)c(OC)cc32)S1`, the B-score of Tl+ flux slope (higher = more flux/activation; lower = inhibition) is 1.05.

Consider `Cc1cc(C(=O)NNC(=S)NC(C)c2ccccc2)cs1` (centres undefined), for which the B-score of Tl+ flux slope (higher = more flux/activation; lower = inhibition) is -1.17.

For the compound `S=c1[nH]nc(-c2ccncc2)n1/N=C/c1ccccc1Cl`, the B-score of Tl+ flux slope (higher = more flux/activation; lower = inhibition) is 1.47.

For `Cc1ccc(C(=O)NC(=S)Nc2ccccc2C)cc1`, the B-score of Tl+ flux slope (higher = more flux/activation; lower = inhibition) was 26.9 (active).

Consider `Nc1cccc(S(=O)(=O)Nc2ccc(SC(F)F)cc2)c1`, for which the B-score of Tl+ flux slope (higher = more flux/activation; lower = inhibition) was -0.199.

On to `COCc1cc(=O)[nH]c(SC)n1`, for which the B-score of Tl+ flux slope (higher = more flux/activation; lower = inhibition) is -0.453.

For the compound `COC(=O)c1sccc1NC(=O)c1csc2c1CCCC2`, the B-score of Tl+ flux slope (higher = more flux/activation; lower = inhibition) was -0.108.

As for `C/C(CC(C)C)=N\Oc1nc(C)cc(C)n1`, the B-score of Tl+ flux slope (higher = more flux/activation; lower = inhibition) is -1.12.

On to `O=C(CSc1nc2ccccc2s1)Nc1ccc(C(=O)O)cc1`, for which the B-score of Tl+ flux slope (higher = more flux/activation; lower = inhibition) was 0.381.

As for `CC(=O)NC(=S)Nc1ccc(NC(=S)NC(=O)c2ccc([N+](=O)[O-])cc2)cc1`, the B-score of Tl+ flux slope (higher = more flux/activation; lower = inhibition) is 0.484.

As for `Cc1c(C(=O)NC(=S)NCc2cccnc2)oc2ccccc12`, the B-score of Tl+ flux slope (higher = more flux/activation; lower = inhibition) was 13.6 (active).

Take `CCN(CC(=O)Nc1cccc(S(N)(=O)=O)c1)Cc1nc2ccccc2c(=O)[nH]1`: the B-score of Tl+ flux slope (higher = more flux/activation; lower = inhibition) was 1.06.

As for `COc1cc(NC(=O)c2cccnc2SC)cc(OC)c1`, the B-score of Tl+ flux slope (higher = more flux/activation; lower = inhibition) is 0.553.

Turning to `Cc1cc(C)nc(SCc2cn3c(C)cc(C)nc3n2)n1`, the B-score of Tl+ flux slope (higher = more flux/activation; lower = inhibition) was -0.647.

For the compound `COc1cccc(-c2nnc(NC(=O)c3ccc(S(=O)(=O)N(CC(C)C)CC(C)C)cc3)o2)c1`, the B-score of Tl+ flux slope (higher = more flux/activation; lower = inhibition) was 18.6 (active).

On to `O=C(NCC(c1cccs1)N1CCOCC1)c1cc(-c2ccccn2)nc2ccccc12` (centres undefined), for which the B-score of Tl+ flux slope (higher = more flux/activation; lower = inhibition) is -0.17.

As for `S=c1[nH]nc(-c2ccco2)n1/N=C/c1ccccc1`, the B-score of Tl+ flux slope (higher = more flux/activation; lower = inhibition) is 4.67.

As for `COc1ccc(NCc2nnc(SCc3ccccc3)n2-c2ccc(OC)cc2)cc1`, the B-score of Tl+ flux slope (higher = more flux/activation; lower = inhibition) is -2.95.

In the case of `CC(C)C1Nc2c(C(=O)O)cccc2C(Nc2ccccc2C(=O)O)C1(C)C` (centres undefined), the B-score of Tl+ flux slope (higher = more flux/activation; lower = inhibition) is -7.13 (active).

In the case of `O=[N+]([O-])c1c(NCCO)cc(Sc2nc3ccccc3s2)c2nonc12`, the B-score of Tl+ flux slope (higher = more flux/activation; lower = inhibition) was 5.33 (active).

As for `Cc1sc2ncnc(Sc3nc4ccccc4s3)c2c1C`, the B-score of Tl+ flux slope (higher = more flux/activation; lower = inhibition) is 2.96 (active).

Turning to `Clc1ccc(C[n+]2cc(-c3ccccc3)n3c2CCC3)cc1`, the B-score of Tl+ flux slope (higher = more flux/activation; lower = inhibition) is 0.476.

For the compound `Cc1ccc(C)c(NC(=S)NNC(=O)c2csc(C)c2)c1`, the B-score of Tl+ flux slope (higher = more flux/activation; lower = inhibition) was 6.59 (active).

With `COC(=O)c1c(-c2cccs2)csc1NC(=O)CSc1ncnc2sc(C)c(C)c12`, the B-score of Tl+ flux slope (higher = more flux/activation; lower = inhibition) is 0.971.

With `Cc1cccc(-n2cnc(C(=O)NNC(=S)Nc3ccccc3)c2)n1`, the B-score of Tl+ flux slope (higher = more flux/activation; lower = inhibition) is -1.44.

As for `O=C(CCCn1c(=O)[nH]c2cc(Cl)ccc2c1=O)NCCN1CCN(c2ccccc2)CC1`, the B-score of Tl+ flux slope (higher = more flux/activation; lower = inhibition) is -1.09.

Take `CC(=O)Cc1nsc(NC(=O)c2ccc(Cl)cc2Cl)n1`: the B-score of Tl+ flux slope (higher = more flux/activation; lower = inhibition) was 1.49.

In the case of `CS(=O)(=O)N(CC(=O)Nc1ccc(Cl)c(Cl)c1)C1CCCCC1`, the B-score of Tl+ flux slope (higher = more flux/activation; lower = inhibition) is -0.64.

Take `COC(=O)N(NC(=O)C(O)(C(C)C)C(C)C)c1ccccc1`: the B-score of Tl+ flux slope (higher = more flux/activation; lower = inhibition) was -1.84.

For `CCOC(=O)C1=C(N)N2C(=O)C(C)SC2=C(C(=O)OCC)C1c1cc(OC)c(OC)c(OC)c1` (centres undefined), the B-score of Tl+ flux slope (higher = more flux/activation; lower = inhibition) was -0.308.

For the compound `CNC(=S)N/N=C/c1ccc(N2CCOCC2)s1`, the B-score of Tl+ flux slope (higher = more flux/activation; lower = inhibition) was 1.59.

As for `O=C(Nc1cn(-c2ccccc2)nc1-c1ccccc1)c1ccccc1`, the B-score of Tl+ flux slope (higher = more flux/activation; lower = inhibition) was -1.74.

On to `CCC(=O)NNc1cc(=O)c2c(=O)n(C)c(=O)n(C)c2[nH]1`, for which the B-score of Tl+ flux slope (higher = more flux/activation; lower = inhibition) is 1.26.

As to `O=C(NN1C(=O)C2CCCCC2C1=O)c1ccco1` (centres undefined), the B-score of Tl+ flux slope (higher = more flux/activation; lower = inhibition) was -1.74.

`CC(NC(=S)Nc1ccccc1)C(c1cccs1)N1CCOCC1` (centres undefined): the B-score of Tl+ flux slope (higher = more flux/activation; lower = inhibition) was 0.588.

Regarding `CCOC(=O)C1=C(NC(=S)NC(=O)c2ccccc2)c2ccccc2CC1(C)C`, the B-score of Tl+ flux slope (higher = more flux/activation; lower = inhibition) was 3.94 (active).

As for `CCOC(=O)C1CCCN(C(=O)/C=C/c2ccc(OC)cc2)C1` (centres undefined), the B-score of Tl+ flux slope (higher = more flux/activation; lower = inhibition) was -0.769.

On to `Cc1cccc(N2CCN(Cc3nc(C4CC4)no3)CC2)n1`, for which the B-score of Tl+ flux slope (higher = more flux/activation; lower = inhibition) was -0.346.

`O=C1CC(c2cccc(F)c2)C2=C(CCCC2=O)N1` (centres undefined): the B-score of Tl+ flux slope (higher = more flux/activation; lower = inhibition) is -0.124.

Take `O=C(CCn1c(=S)[nH]c2ccccc2c1=O)NCCCN1CCCC1=O`: the B-score of Tl+ flux slope (higher = more flux/activation; lower = inhibition) was -0.0162.

Consider `CSc1sc(C(=O)NC(=O)NCc2cccnc2)c(C)c1-c1ccon1`, for which the B-score of Tl+ flux slope (higher = more flux/activation; lower = inhibition) was -1.42.
